A selection: hits, their analogues and other compounds. The true share with any hit is near 12%.
Pf growth 96h: Primary qHTS for delayed death inhibitors of the malarial parasite plastid, 96 hour incubation; hit rate 6.9% among 320,000; Potency, µM (titrated, usually from 28.7 µM), without a hit: at the highest dose activity change, negative = inhibition, hits mostly inhibitors; P. falciparum luciferase reporter growth, 96 h; further: on the % scale 0 is the no-effect control and ±100 the full control effect
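Two parasite generations (96 h, 37 C, 5% CO2) of compound exposure in infected erythrocytes (0.05% parasitemia, 2% hematocrit). Luciferase-reporter P. falciparum; decreased luminescence indicates inhibited growth, aimed at apicoplast-acting delayed death.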
AmpC inh no detg: qHTS Inhibitors of AmpC Beta-Lactamase (assay without detergent); P00811; AmpC nitrocefin hydrolysis, absorbance 480 nm, 0.0001% Triton; Potency, µM (top dose mostly 57.1 µM), without a hit: at the top dose activity change, negative = inhibition, most hits filed as inhibitors; hit rate 0.52% among 330,000; AID 485341, 2010;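 further: plate controls were no compound for no effect and no enzyme for full effect; nearly all actives have a fitted effect of over 20% in size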
Target sequence (P00811 whole entry, looked up): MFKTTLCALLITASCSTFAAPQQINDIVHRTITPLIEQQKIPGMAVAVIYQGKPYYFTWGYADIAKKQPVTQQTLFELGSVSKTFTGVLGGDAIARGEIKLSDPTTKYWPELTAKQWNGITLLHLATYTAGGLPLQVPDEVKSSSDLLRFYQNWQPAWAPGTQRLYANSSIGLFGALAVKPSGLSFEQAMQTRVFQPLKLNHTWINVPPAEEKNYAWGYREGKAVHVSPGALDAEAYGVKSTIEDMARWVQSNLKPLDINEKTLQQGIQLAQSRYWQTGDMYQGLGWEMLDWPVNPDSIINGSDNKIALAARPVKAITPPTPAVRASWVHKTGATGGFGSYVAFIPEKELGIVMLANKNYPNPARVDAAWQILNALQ
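20 mM phosphate pH 7.0 + 0.01% (detergent screen) or 0.0001% Triton X-100; 5.3 nM AmpC reagent; cpd preinc 15 min RT; nitrocefin (800 uM stock) to start; A480 q20 s × 4 min; Activity was normalised to no-enzyme and no-compound control wells.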
Pf growth 48h: Primary qHTS for delayed death inhibitors of the malarial parasite plastid, 48 hour incubation; P. falciparum luciferase growth in erythrocytes, 48 h; Potency, µM (doses to about 28.7 µM), for inactives: top-dose activity change, negative = inhibition, most hits filed as inhibitors; hit rate 5.9% among 310,000; AID 504832, 2011; further: on the % scale 0 is the no-effect control and ±100 the full control effect
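Cell-based growth assay: transgenic P. falciparum expressing firefly luciferase, cultured in red cells within RPMI 1640 containing 0.5% w/v Albumax, 24 mM bicarbonate and gentamycin. A drop in luciferase activity indicates inhibition.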
AmpC inh detg: qHTS Inhibitors of AmpC Beta-Lactamase (assay with detergent); hit rate 0.041% among 370,000; P00811; AmpC hydrolysis of nitrocefin, absorbance 480 nm, 0.01% Triton; Potency, µM (top dose mostly 114 µM), for inactives: at the highest dose activity change, negative = inhibition, most hits filed as inhibitors;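 further: 0% = no-compound wells and -100% = no-enzyme wells; nearly all actives have a fitted effect of over 25% in size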
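AmpC (5.3 nM in the dispensed reagent) in 20 mM phosphate pH 7.0 with 0.01% (detergent screen) or 0.0001% Triton X-100 was preincubated with compounds for 15 min at room temperature. Nitrocefin was then added from an 800 uM solution, and hydrolysis was followed at 480 nm.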
Sm TGR inh: qHTS Assay for the Inhibitors of Schistosoma Mansoni Peroxiredoxins; Potency, µM (highest dose often 114 µM), inactives show top-dose activity change, negative = inhibition, usual class: inhibitors; AID 485364, 2010; hit rate 3% among 360,000; Schistosoma mansoni thioredoxin glutathione reductase (TGR), Q962Y6; purified TGR, DTNB reduction, TNB absorbance 405 nm; further: on the % scale 0 is the no-effect control and ±100 the full control effect; nearly all actives have a fitted effect of over 60% in size
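Kinetic colorimetric format: TGR-catalysed, NADPH-driven DTNB reduction monitored via TNB absorbance. Enzyme dispensed at 20 nM; compound exposure 15 min at room temperature before reaction start.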
SARS PLpro yeast: qHTS of Yeast-based Assay for SARS-CoV PLP; S. cerevisiae expressing SARS-CoV PLpro, growth rescue; Potency, µM (titrated, usually from 32.9 µM), for the others: at the top dose activity, positive = growth rescue, hits mostly activators; hit rate 0.19% among 330,000; calls by dose curve; further: 0% is about no effect; nearly all actives have a fitted effect of over 55% in size
* marks the source's active call; other numbers are inactive results; ? = inconclusive; . = not tested or not shown; [ ] = dose if it differs, or a comment. Unless noted, the call rests on the fitted dose curve; in most records, active means well fitted curve in the direction sought with a large enough effect; inconclusive means small, poorly fitted or top-dose-only effect, or another doubt; inactive means no such curve, though single readings can be large; an effect the other way counts as inactive or inconclusive. Potency means the concentration at half of the fitted maximal effect.

SMILES	Pf growth 96h	AmpC inh no detg	Pf growth 48h	AmpC inh detg	Sm TGR inh	SARS PLpro yeast
Cc1ccc(-c2cc(-c3cccc(F)c3)n[nH]2)c(O)c1	.	-35.1%	?	?	-12.0%	-7.7%
O=C(CSc1nc2ccsc2c(=O)n1NC(=O)c1ccccc1)Nc1nccs1	-18.0%	-29.8%	227.4%	-3.4%	-2.0%	10.2%
O=C1C(Cl)=C(N2CCCC2)C(=O)N1c1ccccc1F	2.62µM*	-2.6%	-2.3%	-10.8%	-12.8%	1.6%
CCOC(=O)N1CCN(C(=O)CCCn2nc(C)c3sc4ccccc4c3c2=O)CC1	13.9%	167.1%	5.22µM*	-11.5%	10.5%	13.0%
CSc1nc(-c2ccco2)nn1C(=O)c1ccc(C)cc1	-0.8%	-17.0%	8.2%	?	?	0.5%
CC(=O)c1cccc(N(CC(=O)NCCc2ccccc2)C(=O)c2csnn2)c1	-7.9%	-9.5%	7.0%	-2.7%	7.1%	11.4%
O=[N+]([O-])c1ccccc1Oc1ccc(C(F)(F)F)cn1	-0.2%	-17.4%	13.9%	-9.1%	-0.9%	-0.6%
Cc1noc(C)c1COc1ccc(C(=O)Nc2ncccc2O)cc1	?	-15.6%	7.38µM*	-9.0%	-14.2%	0.0%
CCOCCCNC(=O)C1(O)c2ccccc2NC(=O)N1c1ccc(Cl)c(Cl)c1 (configuration not stated)	?	-1.9%	0.7%	-6.1%	-6.2%	-0.1%
CCNC(=S)NNC(=O)CCc1nc2cc(Cl)ccc2n(Cc2ccccc2)c1=O	5.86µM*	-11.7%	?	-1.2%	-0.9%	-1.0%
O=C1/C(=C/c2ccco2)N=C(N2CCCCC2)N1c1ccccc1	26.5%	-25.0%	2.4%	?	44.7µM*	23.0%
C#CCOCCOCCOCCNc1nc(N2CCN(C(=O)Cn3cc(CCCCN)nn3)CC2)nc(N2CCN(C(=O)[C@H](C(C)C)n3cc(CCO)nn3)CC2)n1	0.2%	291.7%	12.2%	-17.7%	-2.3%	-8.8%
Cc1cccc(NC(=O)CCn2nc(-c3ccccc3)c3ccccc3c2=O)c1	.	.	.	-6.3%	5.9%	.
CS(=O)(=O)Cc1ccc(C(=O)Nc2cccc(-c3nc4ccccc4[nH]3)c2)cc1	8.28µM*	-33.3%	-43.9%	1.8%	4.7%	-1.5%
O=C(N/N=C/c1ccc(O)c(O)c1)c1cccc(S(=O)(=O)N2CCCCC2)c1	-16.7%	14.1µM*	-23.0%	3.6%	-14.5%	8.4%
O=C(COc1ccccc1)Nc1ccc2nc(SCCOc3ccccc3)sc2c1	.	.	.	23.0%	1.5%	.
O=C(c1noc2c1CCc1ccccc1-2)N1CCCc2ccccc21	.	-14.0%	3.29µM*	?	13.7%	-12.6%
O=c1cc(-c2ccccc2)cc(-c2ccccc2)n1O	?	-37.8%	13.1µM*	-8.8%	1.7%	-22.1%
Cc1ccc(Sc2ccc(NC(=O)CCl)cc2)cc1C	0.828µM*	-18.2%	1.47µM*	0.1%	?	-28.9%
CCN1C(=O)[C@H]2[C@@H](c3ccc(-c4ccc(F)cc4)cc3)N[C@@](CC(C)C)(C(=O)OC)[C@H]2C1=O	5.22µM*	93.7%	10.4µM*	-3.9%	-13.3%	3.9%
C=C[C@@H]1c2ccccc2N(S(=O)(=O)c2ccc(C)cc2)[C@H](c2ccc(OC(C)=O)cc2)C1(C#N)C#N	?	-31.9%	3.7µM*	6.7%	1.0%	0.4%
Cc1ccc(C2C=C(c3ccccc3)Nc3nc(NS(=O)(=O)c4ccccc4)nn32)cc1 (configuration not stated)	.	.	.	25.4%	35.5µM*	.
CC12CCC(C[N+](C)(CCC[N+](C)(C)C)C1)C2(C)C (configuration not stated)	-6.4%	.	-13.6%	.	.	.
Cc1ccccc1NC(=O)C1(NC(=O)c2cccc(N3C(=O)CSC3c3ccccc3)c2)CCCCC1 (configuration not stated)	?	3.0%	11.7µM*	-4.5%	-1.2%	-0.3%
CCN(CC)S(=O)(=O)c1ccc(N2CCOCC2)c(NC(=O)c2cccc3ccccc23)c1	?	-15.2%	?	-6.8%	7.6%	-15.0%
SMILES	Pf growth 96h	AmpC inh no detg	Pf growth 48h	AmpC inh detg	Sm TGR inh	SARS PLpro yeast
COc1ccc(CNC(=O)Cc2c(C)c3c(cc(C)c4c(C)coc43)oc2=O)cc1	.	.	.	20.5%	7.8%	.
OC(CNC1Cc2ccccc2C1)c1ccccc1 (configuration not stated)	13.1µM*	-4.7%	11.7µM*	4.7%	0.0%	0.4%
O=C(NCc1ccccc1Cl)C1CCN(S(=O)(=O)c2ccc(F)cc2)CC1	30.8%	-12.7%	20.2%	5.8%	34.7%	0.2%
CCOC(=O)c1ccc(N=c2scc(C)n2CC)cc1	292.7%	-38.4%[11.4 µM]	196.7%	-9.6%	-35.0%	-2.3%
CCOc1ccc(N(CC)S(=O)(=O)N2CCCC(C(=O)NCc3ccccc3Cl)C2)cc1 (configuration not stated)	.	.	.	-0.4%	-1.5%	.
Cc1cc2ccccc2c(=O)n1CC(=O)N(C)c1ccc(F)cc1	10.4µM*	-8.1%	10.9%	-10.8%	-5.9%	-5.8%
Nc1ccc(C(=O)N/N=C/c2cn(Cc3ccc(F)cc3)c3ccccc23)cc1	?	-39.9%	6.5%	-12.6%	2.4%	-1.1%
COc1ccc(S(=O)(=O)NCCc2cn3cccc(C)c3n2)cc1OC	2.3%	10µM*	-1.1%	?	5.1%	-5.7%
CCC(C)(C)C1CCc2[nH]nc(C(=O)NCc3ccc(OC)cc3)c2C1 (configuration not stated)	48.5%	-8.0%	?	-8.5%	-0.7%	-3.8%
CCN(C(=O)CCS(=O)(=O)c1cc(Br)cc2c1N(C(=O)C1CC1)CC2)c1cccc(C)c1	.	.	.	12.9%	-30.0%	.
Cc1c(NC(=O)Nc2ccccc2C(F)(F)F)sc2nc3n(c(=O)c12)CCC(C)CC3 (configuration not stated)	.	.	.	13.1%	6.5%	.
COc1ccc(-c2cc(C(F)(F)F)nc(S(C)(=O)=O)n2)cc1	?	-5.4%	.	-0.7%	25.1µM*	-35.9%
CC1=CC(C)(C)N(C(=O)CNC2CCCCC2)c2cc(C)ccc21	?	11.9%	9.28µM*	-8.0%	-0.1%	1.1%
COc1ccc2ccccc2c1/C=N/NC(=S)Nc1cc(S(=O)(=O)N2CCOCC2)ccc1N1CCOCC1	1.65µM*	-9.5%	5.22µM*	-3.3%	-0.7%	10.8%
COc1cccc(Cn2c(CNS(=O)(=O)c3ccc(C(C)(C)C)cc3)nc3cccnc32)c1	.	.	.	0.9%	-0.4%	.
